Only some compounds are listed: those with a hit (about 7% of all), similar ones and a draw of the others.
rCAG binder: binders of r(CAG) RNA repeats, primary screen, biochemical, fluorescence; r(CAG) RNA repeat, TO-PRO-1 dye displacement fluorescence; inhibition, % at 3 µM; hit rate 1.3% among 370,000;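 active = inhibition above the plate cutoff, the mean of all test compounds on that plate plus 3 SD, cut at about 35% in these data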;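 note: higher means more dye released from RNA so lower well fluorescence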
NR3A LBD binder: binders of NR3A ligand-binding domain, primary screen, biophysical, differential scanning fluorimetry, uHTS; hit rate 2.5% among 340,000; Tm shift relative to glycine control, % at 25 µM; NR3A LBD differential scanning fluorimetry, Tm shift; 0% = protein alone, 100% = glycine-bound protein; AID 1259313, 2017;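 active = melting temperature shift of at least 10% of the positive control shift, at one fixed dose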
ADAM17 inh: ADAM17 inhibitors, primary screen, biochemical, QFRET; Disintegrin and metalloproteinase domain-containing protein 17 (Homo sapiens), P78536; recombinant ADAM17, EDANS/DABCYL FRET peptide cleavage; inhibition, % at 6.95 µM; hit rate 0.83% among 370,000; AID 720648, 2013;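 active = inhibition above the mean of compounds lying between control limits plus 3 SD, set per campaign, cut at about 8.5% in these data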
ADAM10 inh: human ADAM10 inhibitors, primary screen, biochemical, QFRET, HTS | Disintegrin and metalloproteinase domain-containing protein 10 (Homo sapiens), O14672 | recombinant ADAM10, EDANS/DABCYL FRET peptide cleavage, 3 h | inhibition, % at 7 µM | hit rate 0.62% among 370,000 | AID 720582, 2013;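 active = inhibition above a per-campaign cutoff equal to the mean of compounds falling between control-based bounds plus 3 SD, cut at about 20% in these data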
KLK7 zymogen act: proKLK7 zymogen activators, primary screen, biochemical, fluorescence intensity; Kallikrein-7 (Homo sapiens), P49862; purified proKLK7, EDANS-DABCYL substrate fluorescence; 100% is mature enzyme control, 0% vehicle; activation, % at 7 µM; hit rate 0.9% among 370,000; AID 652039, 2013;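 active = activation above the mean of all tested compounds plus 3 SD, computed per campaign excluding outliers beyond control limits, cut at about 13% in these data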
AHR activator: AHR activators, primary screen, cell-based, luminescence, luciferase reporter, human; Aryl hydrocarbon receptor (Homo sapiens), P35869; activation, % at 5 µM; hit rate 2.5% among 320,000; AHR-responsive luciferase reporter cells; in the data active = activation above about 47%
Each line names hits and unclear results; the compound was inactive in the other large screens.

COc1ccc(C(=O)N2CCC[C@@H]2C(=O)N2CCC[C@@H]2C(=O)NCc2ccccc2)cc1F	none (no result: NR3A LBD binder, AHR activator)
c1ccc(-c2csc3ncnc(N4CCc5ccccc5C4)c23)cc1	NR3A LBD binder 13
O=[N+]([O-])c1cc(-c2ccn[nH]2)ccc1Cl	NR3A LBD binder 15
CC(=O)Nc1ccc(NC(=O)CSc2nnc(NC(=O)c3ccco3)s2)cc1	NR3A LBD binder 16
Brc1cc(Br)c2nc(-c3cccs3)ccc2c1	AHR activator 52
Cc1cc(C)cc(NC(=S)NCc2ccc3[nH]c4c(c3c2)CCCC4)c1	NR3A LBD binder 17
CCN(C(=O)c1ccco1)c1nc(CC(=O)Nc2ccc(Cl)cc2)cs1	AHR activator 78
O=C(NC1CCCCN(Cc2ccc(Cl)cc2)C1=O)c1cccc(F)c1 (stereo not given)	none (no result: NR3A LBD binder, AHR activator)
CC(NC(=O)c1ccccc1Cl)c1ccc(-n2ccnc2)cc1 (stereo not given)	AHR activator 54
CCCCn1c(N)c(N(CCOC)C(=O)c2cc(S(=O)(=O)N3CCCCC3)ccc2Cl)c(=O)[nH]c1=O	NR3A LBD binder 20.4
O=C(CN1C(=O)NC2(CCc3ccccc32)C1=O)NCc1cccc(C(F)(F)F)c1 (stereo not given)	NR3A LBD binder 11
O=C(COC(=O)/C=C/c1cccc(Cl)c1)NCCC1=CCCCC1	NR3A LBD binder 17
CCCOC(c1ccccc1)(c1ccc(C(F)(F)F)cc1)C(Oc1nc(C)cc(C)n1)C(=O)O (stereo not given)	none
Cc1cc(C)cc(N2C(=O)CC(c3ccccc3)CC2=O)c1	NR3A LBD binder 17
COc1ccc(Cl)cc1NC(=O)CSc1nc2sccc2c(=O)[nH]1	rCAG binder 45
CCN(Cc1ccccc1)c1ccc(/C=N/NS(=O)(=O)c2ccc(C)c([N+](=O)[O-])c2)cc1	NR3A LBD binder 18
CN(CC(=O)Nc1ccc(Cl)cc1)C(=O)c1ccc(NS(=O)(=O)c2ccc3[nH]c(=O)[nH]c3c2)cc1	none
COc1cccc(NC(=O)c2ccc(NS(=O)(=O)c3cccs3)cc2)c1	none (no result: AHR activator)
Cc1csc(Nc2nc(N)c(C(=O)Nc3cc(Cl)ccc3F)o2)n1	NR3A LBD binder 22
C[C@@H]1CN(C(=O)c2cc(COc3cccc(C(F)(F)F)c3)on2)C[C@H](C)O1	none
O=S(=O)(NCc1ccccc1)c1ccc(Cl)cc1	none
O=C(N/N=C/c1c[nH]c2ccccc12)c1cccc(Cl)c1	NR3A LBD binder 37.0, AHR activator 52.3
Cc1ccc(NC(=O)c2ccc3nc[nH]c3c2)c(O)c1	AHR activator 65
CCCCn1c(CN(Cc2ccccc2)Cc2ccccc2)nc2c1c(=O)n(C)c(=O)n2C	NR3A LBD binder 25
c1cncc(N=c2scc(-c3cccc4ccccc34)n2CCCn2ccnc2)c1	AHR activator 56
COc1ccc(C(=O)CSc2nnc(CNC(=O)c3ccccc3F)n2C)cc1OC	none
CC(C)C[C@H]1COc2cccc(F)c2S(=O)(=O)N1Cc1cn(Cc2ccc(C(F)(F)F)cc2)nn1	none (no result: NR3A LBD binder, AHR activator)
CCOC(=O)C1=CCN(S(=O)(=O)c2ccc(Br)cc2)C1c1cccc(Br)c1 (stereo not given)	none (no result: NR3A LBD binder, AHR activator)
CCOC(=O)[C@@]12CCC3=C1N(CCC3)C(=O)[C@H](CC(=O)NCc1cccs1)C2	none (no result: NR3A LBD binder, AHR activator)
O=C(/C=C/c1cccs1)NC(=S)NNC(=O)c1ccccc1O	rCAG binder 37.6
COc1ccc2nc(N/C(N)=N/C(=S)Nc3c(C)cccc3C)nc(C)c2c1	NR3A LBD binder 24
O=C(Nc1cccc(C(F)(F)F)c1)OCCCN1CCC2(CCC(c3ccccc3)CC2)C1=O (stereo not given)	none (no result: NR3A LBD binder, AHR activator)
O=C(Nc1ccc(-c2ccccc2)cc1)c1ccccc1	none
COC(=O)[C@]12CCCCC=C1N(Cc1ccc(OC)cc1)C(=O)[C@@H]2CC(=O)N1CCN(C(=O)c2ccco2)CC1	none (no result: NR3A LBD binder, AHR activator)
Cc1ccc(NC(=O)NNC(=O)CSC2CCc3ccccc32)c(C)c1 (stereo not given)	none (no result: NR3A LBD binder, AHR activator)
N#CC(C(=O)Nc1ccc(Cl)c(Cl)c1)=C1Nc2ccccc2N1	none
COC(=O)[C@H](CC(C)C)N(CCc1cn(Cc2ccccc2)nn1)S(=O)(=O)c1ccc(F)cc1Br	none (no result: NR3A LBD binder, AHR activator)
O=C(CNSc1ccc([N+](=O)[O-])cc1[N+](=O)[O-])OCc1ccccc1	none (no result: NR3A LBD binder, AHR activator)
COC(=O)c1ccccc1NC(=O)c1cc2sccc2n1C	AHR activator 65
COc1ccccc1N1CCN(C2=Nc3cccc4cccc2c34)CC1	none
C/C(=N\Nc1nc2ccccc2[nH]1)c1ccc2c(c1)OCCO2	AHR activator 56
Cc1cc(C)nc(N2CCC(C(=O)N(C)CCc3ccccc3)CC2)n1	none (no result: NR3A LBD binder, AHR activator)
CCCCOC(=O)/C(=C/c1cn(C)c2ccccc12)NC(=O)c1ccc(OC)cc1	AHR activator 81
COc1ccc(-n2c(SCC(=O)Nc3ccc(Oc4ccccc4)cc3)nnc2-c2ccc(C)cc2)cc1	none (no result: NR3A LBD binder, AHR activator)
NC(=O)c1c(N)[nH]c(C(=O)c2ccccc2)c1-c1ccccc1C(F)(F)F	none (no result: rCAG binder, NR3A LBD binder, KLK7 zymogen act, AHR activator)
CN(C)c1ccc(NC(=O)c2ccc(Cn3cc([N+](=O)[O-])cn3)cc2)cc1	AHR activator 71
COc1cc(NC(=O)NC2CCCCN(Cc3cccc(Cl)c3)C2=O)cc(OC)c1 (stereo not given)	none (no result: NR3A LBD binder, AHR activator)
O=C(Nc1ccc(Nc2ccccc2)cc1)c1ccc(F)cc1	NR3A LBD binder 15
Cc1cc(Cl)ccc1NC(=S)NCc1ccc(Cl)cc1	none
CCC(C)[C@H]1CNC(=O)C(=O)N1CCc1cccc2ccccc12 (stereo not given in full)	none (no result: NR3A LBD binder, AHR activator)
CC(C)NC(=S)N/N=C/c1c[nH]c2ccccc12	AHR activator 128.6
COc1ccc(OC)c(-n2nnnc2SCC(=O)NCc2ccc3c(c2)OCO3)c1	NR3A LBD binder 11
Cc1ccc(C(=O)NNC2=Nc3cccc4cccc2c34)cc1	AHR activator 78.8
COc1cc(/C=N/N=C2\CC3CCC2(C)C3(C)C)ccc1O (stereo not given)	none
COC(=O)[C@]12C[C@H](CC(=O)NCCC(C)C)C(=O)N(CCC3=CCCCC3)C1=C[C@H](C1CCCC1)O[C@@H]2C	none (no result: NR3A LBD binder, AHR activator)
CCCc1cc(=O)oc2cc(OCC(=O)NCc3ccccn3)ccc12	none
Cc1ccc(NC(=O)c2cncc(Br)c2)nc1	none
O=Cc1cc2ccccc2nc1SCCCF	none
O=c1cc[nH]c2c1ccc1c(=O)cc[nH]c12	none
COC[C@H]1CCCN1c1ccc2c(c1)O[C@@H]1CCN(C1)S2(=O)=O	none (no result: NR3A LBD binder, AHR activator)
Cc1ccc(NC(=O)c2ncn(CC(=O)NCc3nc4ccccc4[nH]3)n2)cc1C	NR3A LBD binder 17 (no result: AHR activator)
Cc1nc2cc(C(F)(F)F)ccc2n1CCNc1nc(-c2ccc([N+](=O)[O-])c(Cl)c2)cs1	NR3A LBD binder 25
O=C1NC(=Nc2ccccc2)S/C1=C\c1ccccc1	none
